Measured values published in PubChem BioAssay AID652048 (National Center for Advancing Translational Sciences (NCATS), 2013).
Where “and” joins values, the source holds several entries; their conditions need not be identical. Equal values may be shown once. Screen size: about 410,000 compounds; about 2,400 (0.59%) were called active. The sample holds actives, similar compounds and a random draw of the others, so the mix is not that of the screen. Rule as the data show it: active = max activation above about 30%; inactive = the rest. *1 amine or outer side, *2 acyl side, *3 side chain or, on linkers, in order; H or OH if unused. Where a SMILES comes first, the peptide text is derived from it. Bridges are numbered along the chain shown (N, C = ends). [ ]: non-standard residue; d: D form. The star is where a group is joined. X2 = NC1=N[C@@H]([C@H](N[*:1])C(=O)[*:2])C[C@H](O)N1; ΔAla(Z-3-ureido) = NC(=O)N/C=C(\N)C(=O)O; β3hOrn = NCCC[C@H](N)CC(=O)*; X1 = CC[C@H](C)CCCCC(=O)*; Dab = NCC[C@H](N)C(=O)O; Dap = NC[C@H](N)C(=O)O

These compounds were tested against D(3) dopamine receptor (Homo sapiens) (UniProt P35462) (assay: qHTS of D3 Dopamine Receptor Agonist: qHTS). Conditions: D3R DiscoveRx beta-arrestin cells, luminescence, 90 min; stronger effect = higher value.
Sequence of D(3) dopamine receptor (Homo sapiens) (P35462 whole entry, looked up): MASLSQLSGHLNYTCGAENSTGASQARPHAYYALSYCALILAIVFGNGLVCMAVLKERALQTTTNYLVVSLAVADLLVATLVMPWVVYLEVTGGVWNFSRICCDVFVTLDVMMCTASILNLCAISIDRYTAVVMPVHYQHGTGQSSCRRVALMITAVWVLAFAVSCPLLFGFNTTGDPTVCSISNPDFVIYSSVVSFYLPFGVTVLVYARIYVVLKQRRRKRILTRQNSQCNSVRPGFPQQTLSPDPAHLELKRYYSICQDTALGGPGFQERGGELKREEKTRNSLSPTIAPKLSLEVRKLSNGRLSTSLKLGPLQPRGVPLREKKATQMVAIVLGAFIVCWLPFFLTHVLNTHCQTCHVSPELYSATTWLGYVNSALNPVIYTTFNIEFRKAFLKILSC
Summary of the method: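 Cells at 1500/well, incubated overnight, then treated with pinned compounds (dopamine as control) for 90 min at 37 degrees C. DiscoveRx reagent added for 30 - 60 minutes at room temperature; luminescence read.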
Also: 0% is about no effect.

Compound	max activation
CCc1ccccc1NC(=O)CN(C)S(=O)(=O)c1ccc2c(c1)c(=O)n(C)c(=O)n2C	-4.93% (inactive)
NCCC[C@H](N)CC(=O)N[C@H]1CNC(=O)[C@H]([C@H]2C[C@H](O)NC(N)=N2)NC(=O)/C(=C/NC(N)=O)NC(=O)[C@H](CO)NC(=O)[C@H](CO)NC1=O (β3hOrn-[Dap]SS[ΔAla(Z-3-ureido)][X2]; lactam 1-C)	4.66% (inactive)
O=C(Nc1ccon1)c1nc[nH]c1C(=O)NCc1ccccc1	12.3% (inactive)
Cc1ccccc1OCC(O)CN1CCN(c2ccccn2)CC1 (centres undefined)	41.3% (active)
COc1ccc(C(=O)Nc2cccc(C(=O)OCc3cc(=O)n4c5c(sc4n3)CCCC5)c2)cc1	-9.48% (inactive)
CC[C@H](C)CCCCC(=O)N[C@@H](CCN)C(=O)N[C@H](C(=O)N[C@@H](CCN)C(=O)N[C@H]1CCNC(=O)[C@H]([C@@H](C)O)NC(=O)[C@H](CCN)NC(=O)[C@H](CCN)NC(=O)[C@H](CC(C)C)NC(=O)[C@@H](CC(C)C)NC(=O)[C@H](CCN)NC1=O)[C@@H](C)O (X1-[Dab]T[Dab][Dab][Dab][dL]L[Dab][Dab]T; lactam 4-C)	0.26% (inactive)
CS(=O)(=O)N1CCC(C(=O)N2CCN(c3ccccc3)CC2)CC1	6.05% (inactive)
CN(C)c1ccnc(Oc2ccc(F)cc2)c1C#N	2.14% (inactive)
COc1ccc2sc(-c3ccc(N(C)C)cc3)c(C#CCO)c2c1	38.4% (active)
COc1ccccc1NC(=O)c1sc2nc(C)c(C(=O)Nc3ccc(Cl)cc3)c(-c3ccc(Br)cc3)c2c1N	-10.3% (inactive)
CCN1CCN(C(=O)Cn2nc(C)n3c(cc4c(OC)cccc43)c2=O)CC1	75.8% (active)
CCOc1ccc(CNC(=O)c2cc(=O)[nH]c3ccc(S(=O)(=O)N4CCCCC4)cc23)cc1	1.15% (inactive)
Cc1nc(SCCOc2ccc(Cl)cc2)[nH]c(=O)c1Cc1ccccc1	1.02% (inactive)
Cc1nnc(NC(=O)CSc2nc3c([nH]c4ccccc43)c(=O)n2-c2cccc(Cl)c2)s1	16.6% (inactive)
C=CCOc1c2ccc(C(=O)N(CC)c3ccc(OC)cc3)cc2nn1C	36.4% (active)
CC(C)(C)OC(=O)N1CCC(c2c(C(=O)N3CCN(c4cccc(Cl)c4)CC3)cnn2-c2cccc(Cl)c2)CC1	-9.63% (inactive)
Cc1cc(C)c(-c2n[nH]c3c2C(c2ccccc2F)N(CCO)C3=O)c(O)c1 (centres undefined)	-0.594% (inactive)
CCOC(=O)CSc1nnc(CNC(=O)c2cccs2)n1-c1cc(OC)ccc1OC	6.63% (inactive)
CC(CCc1ccc(O)cc1)NCc1ccc(Cl)cc1Cl (centres undefined)	91.1% (active)
Cc1nnc(C(=O)NC(C)(C)c2nc(C(=O)NCc3ccc(F)cc3)c(O)c(=O)n2C)o1	4.42% (inactive)
COc1ccccc1C(=O)N1CCNC(=O)C1CC(=O)Nc1ccc(Cl)cc1 (centres undefined)	4.77% (inactive)
CN(C)CCCSc1ccccc1NC(=O)/C=C/c1ccccc1	-15.8% (inactive)
CC(=O)O[C@]1(C(C)=O)CC[C@H]2[C@@H]3CCC4=CC(=O)CC[C@]4(C)[C@@]3(F)[C@@H](O)C[C@@]21C	9.73% (inactive)
COC(=O)c1c(NC(=O)c2cc(=O)c3c(C)cc(C)cc3o2)sc2c1CCCC2	4.95% (inactive)
O=C(c1ccco1)N1CCN(C(=O)c2ccc(COc3ccc(F)cc3)o2)CC1	1.73% (inactive)

Compound	max activation
COc1ccc(CCNc2ncnc3c2cnn3-c2ccc(C)cc2)cc1	11.8% (inactive)
COc1ccc(OC)c(CN2CCN(C(=O)CNC(=O)c3cc(C)cc(C)c3)CC2)c1	48.9% (active)
CO[C@H]1[C@@H](O)[C@H](N)[C@@H](O[C@H]2O[C@H]([C@H](C)N)CC[C@H]2N)[C@H](O)[C@@H]1N(C)C(=O)CN	4.34% (inactive)
CCOC(=O)CSC1=C(C#N)C(c2sccc2C)CC(=O)N1 (centres undefined)	31.9% (active)
COc1ccc(OC)c2sc(N3CCN(C(=O)C4COc5ccccc5O4)CC3)nc12 (centres undefined)	-1.78% (inactive)
C/C=C/C=N/NC(=O)c1ccncc1	-12.6% (inactive)
O=C(CC1C(=O)NCCN1C(=O)c1ccc([N+](=O)[O-])cc1)Nc1cccc(Cl)c1 (centres undefined)	38.6% (active)
CCOC(=O)C1CCN(S(=O)(=O)c2c(C)noc2C)CC1	-8.75% (inactive)
COC(=O)C1(S(=O)(=O)C2(C(=O)OC)CCCC2)CCCC1	31% (active)
COc1cc2c(cc1CNC[C@H]1O[C@@H](n3cnc(C(N)=O)n3)[C@H](O)[C@@H]1O)OCO2	4.9% (inactive)
O=C(Cn1c(-c2cccs2)cc2ccccc21)NCCc1ccc(Cl)cc1	-7.79% (inactive)
CCOC(=O)c1c(NC(=O)c2cc(-c3ccc(Cl)cc3)on2)sc2c1CCCC2	-8.12% (inactive)
COc1ccc(-c2nc3c(s2)CCc2onc(-c4ccc(OC)cc4)c2-3)cc1	5.32% (inactive)
CCOC(=O)c1cc(-c2ccccc2C)n(Cc2cc(C)no2)n1	59.5% (active)
CSc1ncnc2c1ncn2CCCNCc1ccco1	-2.72% (inactive)
CCOc1ccc(Nc2oc(/C=C/c3ccc(F)cc3)nc2C#N)cc1	-13.3% (inactive)
COC(=O)C1CC2=C(CC(C)(C)CC2=O)N(c2ccccc2)C1=O (centres undefined)	32.1% (active)
CC1(C)S[C@@H]2[C@H](N=CN3CCCCCC3)C(=O)N2[C@H]1C(=O)O	-22.5% (inactive)
O=C(COC(=O)c1cc(=O)[nH]c2ccccc12)Nc1nc(-c2cccc(Br)c2)cs1	38.6% (active)
Cc1ccc2nc(CN3CCN(S(=O)(=O)c4ccc(C)c(C)c4)CC3)oc2c1	-11.8% (inactive)
CCOc1ccccc1CNC(=O)c1ccc(-n2c(C)cc3c2CCC(C)C3)cc1 (centres undefined)	-10.9% (inactive)
Cc1cccc2c(=O)cc(CSc3ccccc3NC(=O)C(C)C)[nH]c12	3.87% (inactive)
COC(=O)c1ccc(NC(=O)c2ccccc2NS(=O)(=O)c2ccccc2)cc1	34.2% (active)
NC(=O)C1(N2CCCCC2)CCN(C(=S)Nc2ccc(Cl)cc2)CC1	32.5% (active)
COC(=O)c1ccccc1NS(=O)(=O)c1ccc2c(c1)CCCN2C(C)=O	-8.34% (inactive)

Compound	max activation
CCc1ccc(CN(Cc2ccco2)C(=O)c2ccccc2Cl)cc1	-16.7% (inactive)
COc1ccc2c(c1)c(=Cc1ccc(N(C)C)cc1)c1cc(-c3ccccc3)[n+](C)n12	1.19% (inactive)
Cc1ccccc1NC(=O)c1c(NC(=O)c2ccccc2F)sc2c1CCC(C)C2 (centres undefined)	4.23% (inactive)
COc1cc2c(cc1OC)[C@@H](Cc1cc(OC)c(OC)c(OC)c1)[N+](C)(CCCOC(=O)CC/C=C/CCC(=O)OCCC[N+]1(C)CCc3cc(OC)c(OC)cc3[C@H]1Cc1cc(OC)c(OC)c(OC)c1)CC2 (some centres undefined)	4.34% (inactive) and 3.72% (inactive)
Cc1ccc(C(=O)COC(=O)CCN2C(=O)C3C4CCC(C4)C3C2=O)cc1C (centres undefined)	-16.9% (inactive)
COc1ccc(-n2c(=O)c3ccccc3n(Cc3ccccc3Cl)c2=O)cc1	4.01% (inactive)
Cc1ccc(C)c(S(=O)(=O)n2nc(C)c(S(=O)(=O)N3CCC(C)CC3)c2C)c1	3.28% (inactive)
COc1cc2c(cc1OC)CC(=O)N(CCCN(C)C[C@H]1Cc3cc(OC)c(OC)cc31)CC2	-16.3% (inactive)
NNc1nnc(Cc2ccncc2)c2ccccc12	4.9% (inactive)
Oc1ccccc1-c1nc2ccc(Cl)cn2c1Nc1ccc2c(c1)OCCO2	-2.82% (inactive)
CC(C(=O)O)c1ccc(C2CCCCC2)c2ccccc12 (centres undefined)	4% (inactive)
COc1ccc(-c2noc(CCC(=O)N3CCN(c4cccc(C)c4)CC3)n2)cc1	35.7% (active)
COc1cc(CNCCSc2nnnn2C)ccc1OCc1ccc(Cl)cc1Cl	-19% (inactive)
CCCn1nc(C(=O)OCc2nc(N)nc(Nc3ccccc3C)n2)c2ccccc2c1=O	31.8% (active)
Cc1ccc(NC(=O)CSc2nc3c([nH]c4ccccc43)c(=O)n2-c2ccccc2)cc1Cl	-9.55% (inactive)
N#Cc1ccc(-c2ccc(Cl)cc2)nc1Oc1ccc(F)cc1	34.7% (active)
CC[C@H](C)CCCCC(=O)N[C@@H](CCN)C(=O)N[C@H](C(=O)N[C@@H](CCN)C(=O)N[C@H]1CCNC(=O)[C@@H]([C@H](C)O)NC(=O)[C@H](CCN)NC(=O)[C@H](CCN)NC(=O)[C@H](CC(C)C)NC(=O)[C@@H](CC(C)C)NC(=O)[C@H](CCN)NC1=O)[C@@H](C)O (X1-[Dab]T[Dab][Dab][Dab][dL]L[Dab][Dab][dT]; lactam 4-C)	-1.99% (inactive)
CC(=O)N1CCN(c2ccccc2NC(=S)NC(=O)c2cc3ccccc3o2)CC1	-3.88% (inactive)
N[C@H]1CN(c2c(F)cc3c(=O)c(C(=O)O)cn(C4C[C@H]4F)c3c2Cl)CC12CC2 (some centres undefined)	-3.15% (inactive)
COC(=O)c1ccc(NC(=O)CCc2c(C)nn(-c3ccc(N4CCCC4)nn3)c2C)cc1	-2.49% (inactive)
COc1cccc2c1cc1c(=O)n(CC(=O)N3CCN(c4ccccc4)CC3)nc(C)n12	5.49% (inactive)
Cc1ccc(Cc2nc3ccccc3nc2SCC(=O)Nc2cccc(C(F)(F)F)c2)cc1	4.77% (inactive)
C/C=C/C1=C(C(=O)O)N2C(=O)[C@@H](NC(=O)[C@H](N)c3ccc(O)cc3)[C@H]2SC1	-0.123% (inactive)
CCOC(=O)N1CCN(Cc2nc3cc(NC(=O)CC)ccc3n2CC)CC1	-5.31% (inactive)
